# Where “and” joins values, the source holds several entries; their conditions need not be identical. Equal values may be shown once. Results filed as inconclusive are left out. Where a structure was tested more than once in an assay, its records may differ in their call. Calls of active or inactive are those of the source. How the source made its calls, unless noted: active means hit-call score of the fitted dose curve at least 0.9, where 1 is the maximum; inactive means score below 0.9.
# Legend:
# [1] = ATG_TAL_CIS: Attagene CIS-FACTORIAL HepG2 Assay for human TAL Basal Promoter (AID 2282966); conditions: HepG2 Attagene cis-factorial TAL promoter reporter; actives raise or lower the signal;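 further: background control endpoint measuring basal TAL promoter reporter mRNA not a specific factor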
# In short: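 HepG2, transient MRTU transfection, 24 h compound exposure; RNA → oligo(dT) RT → PCR → 6-FAM primer extension → HpaI digest → CE fluorescence. Bidirectional curve fit vs DMSO. Background-control readout.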
# [2] = ATG_TGFb_CIS: Attagene CIS-FACTORIAL HepG2 Assay for human Transforming Growth Factor (TGF) (AID 2282967); conditions: HepG2 Attagene CIS TGFb reporter, mRNA transcription; actives raise or lower the signal
# In short: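 Bidirectional fitting relative to DMSO gave the endpoint. Underlying data: reporter mRNA from HepG2 cells carrying transiently transfected cis-regulated reporter constructs, harvested 24 h after dosing and analyzed by RT-PCR and capillary electrophoresis.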
# [3] = molecular target: Nuclear receptor subfamily 1 group I member 3 (Homo sapiens) (UniProt Q14994); assay: ATG_CAR_TRANS: Attagene TRANS-FACTORIAL HepG2 Assay for human Constitutive Androstane Receptor (CAR) (AID 2282969; active means hit-call score of the fitted dose curve at least 0.9, where 1 is the maximum;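 further: activators raise reporter mRNA above DMSO so AC50 marks induction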); conditions: HepG2 Attagene TRANS-FACTORIAL CAR reporter
# Sequence of Nuclear receptor subfamily 1 group I member 3 (Homo sapiens) (Q14994 whole entry, looked up, the tested form may be a part): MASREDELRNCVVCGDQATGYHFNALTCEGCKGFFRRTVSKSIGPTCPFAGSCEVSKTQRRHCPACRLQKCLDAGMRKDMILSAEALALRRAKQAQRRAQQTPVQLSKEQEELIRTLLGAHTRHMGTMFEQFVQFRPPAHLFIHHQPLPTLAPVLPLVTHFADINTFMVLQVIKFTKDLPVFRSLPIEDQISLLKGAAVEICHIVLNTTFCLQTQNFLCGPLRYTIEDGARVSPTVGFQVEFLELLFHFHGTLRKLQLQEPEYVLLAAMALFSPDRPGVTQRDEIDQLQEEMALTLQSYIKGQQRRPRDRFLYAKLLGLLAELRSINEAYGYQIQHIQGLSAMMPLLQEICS
# In short: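 Transiently transfected HepG2, multiplex TRANS reporters (CAR-Gal4 chimera driving GAL4-UAS reporter). 24 h dosing. Readout: reporter transcript by RT-PCR + capillary electrophoresis, fluorescence intensity; positive direction vs DMSO.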
# [4] = molecular target: X-box-binding protein 1 (Homo sapiens) (UniProt P17861); assay: ATG_Xbp1_CIS: Attagene CIS-FACTORIAL HepG2 Assay for human X-box Binding Protein 1 (XBP1) (AID 2282972); conditions: HepG2 XBP1 cis-element reporter, Attagene multiplex; actives raise or lower the signal
# Sequence of X-box-binding protein 1 (Homo sapiens) (P17861 whole entry, looked up): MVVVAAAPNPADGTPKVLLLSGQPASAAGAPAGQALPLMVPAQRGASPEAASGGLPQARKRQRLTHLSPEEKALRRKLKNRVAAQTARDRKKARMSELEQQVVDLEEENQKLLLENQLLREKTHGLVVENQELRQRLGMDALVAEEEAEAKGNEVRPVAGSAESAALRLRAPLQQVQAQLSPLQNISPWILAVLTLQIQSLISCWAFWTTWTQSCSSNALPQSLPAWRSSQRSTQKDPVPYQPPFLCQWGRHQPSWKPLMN
# In short: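 Changes in reporter transcript abundance, read by RT-PCR and capillary electrophoresis, reflect endogenous transcription factor activity. Transfected HepG2 cells received compound for 24 hours; DMSO defined baseline for bidirectional analysis.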
# [5] = ATG_M_19_TRANS: Attagene TRANS-FACTORIAL HepG2 Assay for M19 Transcription Factor (Internal Marker) (AID 2282974; active means hit-call score of the fitted dose curve at least 0.9, where 1 is the maximum); conditions: HepG2 Attagene TRANS-FACTORIAL M19 internal marker reporter
# In short: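 Measured here: internal-marker reporter transcript from HepG2 cells transfected with MRTUs, harvested at 24 h. cDNA PCR products were 6-FAM labelled by primer extension, cut with HpaI for 2 h at 37 C, and resolved by CE.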
# [6] = molecular target: Bile acid receptor (Homo sapiens) (UniProt Q96RI1); assay: ATG_FXR_TRANS: Attagene TRANS-FACTORIAL HepG2 Assay for Farnesoid X Receptor (FXR) (AID 2282979; active means hit-call score of the fitted dose curve at least 0.9, where 1 is the maximum;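 further: hits raise reporter mRNA above DMSO so AC50 marks FXR activation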); conditions: HepG2 Attagene TRANS FXR-GAL4 reporter transcription
# Sequence of Bile acid receptor (Homo sapiens) (Q96RI1 whole entry, looked up, the tested form may be a part): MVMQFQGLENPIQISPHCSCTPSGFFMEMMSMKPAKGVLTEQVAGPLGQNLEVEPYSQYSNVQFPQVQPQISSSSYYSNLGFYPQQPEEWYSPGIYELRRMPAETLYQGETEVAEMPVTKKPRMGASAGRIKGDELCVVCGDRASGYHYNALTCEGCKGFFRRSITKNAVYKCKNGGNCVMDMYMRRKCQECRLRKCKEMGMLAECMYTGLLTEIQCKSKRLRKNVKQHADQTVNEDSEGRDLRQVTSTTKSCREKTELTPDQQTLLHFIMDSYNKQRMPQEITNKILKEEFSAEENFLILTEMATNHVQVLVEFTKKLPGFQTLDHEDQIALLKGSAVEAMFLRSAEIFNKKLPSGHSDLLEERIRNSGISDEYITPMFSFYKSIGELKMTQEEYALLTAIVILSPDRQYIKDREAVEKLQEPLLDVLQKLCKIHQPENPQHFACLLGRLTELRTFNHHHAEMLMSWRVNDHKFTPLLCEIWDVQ
# In short: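 Read-out: fluorescent reporter transcripts quantified by capillary electrophoresis after RT-PCR of total RNA. Source cells were HepG2 transiently carrying chimeric NR-GAL4 plus GAL4-UAS reporter units, dosed 24 h. Activity fitted upward relative to DMSO baseline.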
# [7] = molecular target: Oxysterols receptor LXR-beta (Homo sapiens) (UniProt P55055); assay: ATG_LXRb_TRANS: Attagene TRANS-FACTORIAL HepG2 Assay for human Liver X Receptor beta (LXRb) (AID 2282981; active means hit-call score of the fitted dose curve at least 0.9, where 1 is the maximum); conditions: HepG2 Attagene TRANS GAL4-LXRb reporter, mRNA
# Sequence of Oxysterols receptor LXR-beta (Homo sapiens) (P55055 whole entry, looked up, the tested form may be a part): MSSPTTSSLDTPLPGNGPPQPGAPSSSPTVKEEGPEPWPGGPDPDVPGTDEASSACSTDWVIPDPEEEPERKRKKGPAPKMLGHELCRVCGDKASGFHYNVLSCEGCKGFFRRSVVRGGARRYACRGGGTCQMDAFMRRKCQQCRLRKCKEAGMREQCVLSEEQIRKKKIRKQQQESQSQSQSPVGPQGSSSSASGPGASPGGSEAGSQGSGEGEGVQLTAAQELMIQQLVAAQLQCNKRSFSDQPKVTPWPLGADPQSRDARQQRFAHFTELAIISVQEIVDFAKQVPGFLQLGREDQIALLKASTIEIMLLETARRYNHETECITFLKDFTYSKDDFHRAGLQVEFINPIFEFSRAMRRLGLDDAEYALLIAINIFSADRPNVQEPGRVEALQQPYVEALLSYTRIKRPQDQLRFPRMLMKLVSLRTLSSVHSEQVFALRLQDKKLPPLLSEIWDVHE
# In short: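 Readout: fluorescent reporter mRNA fragments resolved by capillary electrophoresis after RT-PCR. System: transiently transfected human HepG2, exogenous LXRb-Gal4 chimera driving GAL4-UAS reporter, 24 h dosing. Activity fitted upward against DMSO baseline.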
# [8] = molecular target: Hepatocyte nuclear factor 4-alpha (Homo sapiens) (UniProt P41235); assay: ATG_HNF4a_TRANS: Attagene TRANS-FACTORIAL HepG2 Assay for human Hepatocyte Nuclear Factor 4 alpha (HNF4a) (AID 2282982; active means hit-call score of the fitted dose curve at least 0.9, where 1 is the maximum); conditions: HepG2 HNF4a transactivation reporter, mRNA readout
# Sequence of Hepatocyte nuclear factor 4-alpha (Homo sapiens) (P41235 whole entry, looked up): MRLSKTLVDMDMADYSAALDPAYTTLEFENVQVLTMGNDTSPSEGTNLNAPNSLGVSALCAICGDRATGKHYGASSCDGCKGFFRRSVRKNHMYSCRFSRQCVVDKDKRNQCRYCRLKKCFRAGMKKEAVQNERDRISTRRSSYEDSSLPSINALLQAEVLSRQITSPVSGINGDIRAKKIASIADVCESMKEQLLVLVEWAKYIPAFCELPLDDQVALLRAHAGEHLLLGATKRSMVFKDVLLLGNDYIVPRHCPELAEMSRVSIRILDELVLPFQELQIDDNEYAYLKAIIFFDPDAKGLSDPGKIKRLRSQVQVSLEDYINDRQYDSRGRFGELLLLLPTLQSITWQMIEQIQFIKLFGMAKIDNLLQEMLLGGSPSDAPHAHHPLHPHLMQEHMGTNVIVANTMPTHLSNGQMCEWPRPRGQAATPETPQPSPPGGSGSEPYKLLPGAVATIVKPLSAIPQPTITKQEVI
# In short: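 Transient MRTU transfection of HepG2, 24 h dosing. Readout: reporter mRNA via RT-PCR + capillary electrophoresis, fluorescence; activity fit upward relative to DMSO control.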
# [9] = ATG_M_06_TRANS: Attagene TRANS-FACTORIAL HepG2 Assay for M06 Transcription Factor (Internal Marker) (AID 2282983; active means hit-call score of the fitted dose curve at least 0.9, where 1 is the maximum); conditions: HepG2 Attagene TRANS M06 internal marker reporter
# In short: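 Read-out: fluorescent reporter cDNA fragments resolved by capillary electrophoresis after RT-PCR and HpaI cut. Source cells were HepG2 carrying transfected multi-reporter GAL4 constructs, dosed 24 h. Increase over DMSO control analysed.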
# [10] = ATG_M_32_TRANS: Attagene TRANS-FACTORIAL HepG2 Assay for M32 Transcription Factor (Internal Marker) (AID 2282984; active means hit-call score of the fitted dose curve at least 0.9, where 1 is the maximum;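 further: transcript level of a background control reporter unit measured by RT-PCR and capillary electrophoresis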); conditions: HepG2 Attagene TRANS M32 internal marker reporter
# In short: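 Read-out: fluorescent reporter cDNA fragments resolved by capillary electrophoresis after RT-PCR of total RNA. Transfected HepG2 cells were exposed to chemical for 24 h. Activity scored in the positive direction relative to DMSO.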
# [11] = molecular target: Transcriptional activator Myb (Homo sapiens) (UniProt P10242); assay: ATG_Myb_CIS: Attagene CIS-FACTORIAL HepG2 Assay for human Myeloblastosis (Myb) Proto-Oncogene Transcription Factor (AID 2282986); conditions: HepG2 Attagene CIS-FACTORIAL Myb reporter transcription; actives raise or lower the signal
# Sequence of Transcriptional activator Myb (Homo sapiens) (P10242 whole entry, looked up): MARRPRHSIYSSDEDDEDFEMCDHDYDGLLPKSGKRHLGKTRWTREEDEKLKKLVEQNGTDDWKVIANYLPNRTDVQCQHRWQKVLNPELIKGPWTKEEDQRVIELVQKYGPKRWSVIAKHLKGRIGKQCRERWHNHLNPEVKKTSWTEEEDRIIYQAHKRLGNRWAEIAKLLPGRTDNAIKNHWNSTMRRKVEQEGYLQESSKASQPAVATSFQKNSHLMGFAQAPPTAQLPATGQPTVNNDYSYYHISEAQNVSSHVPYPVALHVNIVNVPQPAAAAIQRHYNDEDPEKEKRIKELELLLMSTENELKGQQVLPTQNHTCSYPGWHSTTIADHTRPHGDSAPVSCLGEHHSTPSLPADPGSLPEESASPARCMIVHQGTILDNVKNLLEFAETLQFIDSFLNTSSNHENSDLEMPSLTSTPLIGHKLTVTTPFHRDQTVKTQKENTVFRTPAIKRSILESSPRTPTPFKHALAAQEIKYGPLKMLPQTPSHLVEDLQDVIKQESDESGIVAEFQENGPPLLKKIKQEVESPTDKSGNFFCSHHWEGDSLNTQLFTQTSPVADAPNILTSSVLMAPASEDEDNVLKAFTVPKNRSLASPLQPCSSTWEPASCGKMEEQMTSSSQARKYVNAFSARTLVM
# In short: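 Fluorescence signals from capillary electrophoresis of RT-PCR-amplified reporter cDNA give the read-out. Cells: HepG2 transfected with multiple cis-regulated reporter units. Exposure lasts 24 hours; DMSO defines baseline for gain or loss of signal.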
# [12] = molecular target: Nuclear respiratory factor 1 (Homo sapiens) (UniProt Q16656); assay: ATG_NRF1_CIS: Attagene CIS-FACTORIAL HepG2 Assay for human Nuclear Respiratory Factor 1 (NRF1) Orphan Gene (AID 2282987); conditions: HepG2 NRF1 cis-element reporter, Attagene multiplex; actives raise or lower the signal
# Sequence of Nuclear respiratory factor 1 (Homo sapiens) (Q16656 whole entry, looked up): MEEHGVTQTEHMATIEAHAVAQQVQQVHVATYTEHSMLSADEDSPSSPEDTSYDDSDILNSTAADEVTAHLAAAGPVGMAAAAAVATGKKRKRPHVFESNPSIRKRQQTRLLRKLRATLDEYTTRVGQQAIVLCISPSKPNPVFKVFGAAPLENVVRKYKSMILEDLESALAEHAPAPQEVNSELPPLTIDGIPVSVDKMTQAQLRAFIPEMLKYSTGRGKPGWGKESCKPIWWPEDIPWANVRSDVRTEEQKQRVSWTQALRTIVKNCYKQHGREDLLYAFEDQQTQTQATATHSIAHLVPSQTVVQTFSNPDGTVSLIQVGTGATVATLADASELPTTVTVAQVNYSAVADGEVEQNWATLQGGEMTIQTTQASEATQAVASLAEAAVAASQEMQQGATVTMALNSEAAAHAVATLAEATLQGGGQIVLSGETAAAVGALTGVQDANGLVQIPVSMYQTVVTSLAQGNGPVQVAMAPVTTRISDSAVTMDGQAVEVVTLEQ
# In short: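 Transcriptional reporter readout, one component of a 52-endpoint multiplexed HepG2 panel. Exposure 24 h; mRNA detected via RT-PCR and fluorescent capillary electrophoresis; fitting in both directions against DMSO.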
# [13] = ATG_NFI_CIS: Attagene CIS-FACTORIAL HepG2 Assay for human Nuclear Factor I (NFI) (AID 2282989); conditions: HepG2 cis-regulatory reporter, NFI response element transcription; actives raise or lower the signal
# In short: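 Cells: human liver HepG2, transiently transfected with promoter-regulated reporter transcription units. Exposure 24 h. Detection: fluorescent RT-PCR products separated by capillary electrophoresis, normalised to DMSO negative control.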
# [14] = ATG_VDRE_CIS: Attagene CIS-FACTORIAL HepG2 Assay for human Vitamin D Receptor Element (VDRE) (AID 2282968); conditions: HepG2 VDRE cis-reporter transcription, actives raise or lower the signal
# In short: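 Transient MRTU transfection of HepG2, 24 h compound exposure. Readout: reporter transcripts via RT-PCR and capillary electrophoresis, fluorescence. Bidirectional fit vs DMSO.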
# [15] = ATG_GAL4_TRANS: Attagene TRANS-FACTORIAL HepG2 Assay for GAL4 (Internal Marker) (AID 2282976; active means hit-call score of the fitted dose curve at least 0.9, where 1 is the maximum); conditions: HepG2 Attagene TRANS GAL4 internal marker reporter
# In short: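 RT-PCR/capillary electrophoresis readout of reporter mRNA. HepG2, transient MRTU transfection (GAL4-UAS reporters), 24 h compound exposure. Background-control endpoint, positive direction vs DMSO baseline.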
# [16] = molecular target: Glucocorticoid receptor (Homo sapiens) (UniProt P04150); assay: ATG_GR_TRANS: Attagene TRANS-FACTORIAL HepG2 Assay for human Glucocorticoid Receptor (GR) (AID 2282978; active means hit-call score of the fitted dose curve at least 0.9, where 1 is the maximum;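 further: activators score as hits since higher reporter transcript over DMSO is fitted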); conditions: HepG2 Attagene TRANS GR reporter, mRNA transcription
# Sequence of Glucocorticoid receptor (Homo sapiens) (P04150 whole entry, looked up, the tested form may be a part): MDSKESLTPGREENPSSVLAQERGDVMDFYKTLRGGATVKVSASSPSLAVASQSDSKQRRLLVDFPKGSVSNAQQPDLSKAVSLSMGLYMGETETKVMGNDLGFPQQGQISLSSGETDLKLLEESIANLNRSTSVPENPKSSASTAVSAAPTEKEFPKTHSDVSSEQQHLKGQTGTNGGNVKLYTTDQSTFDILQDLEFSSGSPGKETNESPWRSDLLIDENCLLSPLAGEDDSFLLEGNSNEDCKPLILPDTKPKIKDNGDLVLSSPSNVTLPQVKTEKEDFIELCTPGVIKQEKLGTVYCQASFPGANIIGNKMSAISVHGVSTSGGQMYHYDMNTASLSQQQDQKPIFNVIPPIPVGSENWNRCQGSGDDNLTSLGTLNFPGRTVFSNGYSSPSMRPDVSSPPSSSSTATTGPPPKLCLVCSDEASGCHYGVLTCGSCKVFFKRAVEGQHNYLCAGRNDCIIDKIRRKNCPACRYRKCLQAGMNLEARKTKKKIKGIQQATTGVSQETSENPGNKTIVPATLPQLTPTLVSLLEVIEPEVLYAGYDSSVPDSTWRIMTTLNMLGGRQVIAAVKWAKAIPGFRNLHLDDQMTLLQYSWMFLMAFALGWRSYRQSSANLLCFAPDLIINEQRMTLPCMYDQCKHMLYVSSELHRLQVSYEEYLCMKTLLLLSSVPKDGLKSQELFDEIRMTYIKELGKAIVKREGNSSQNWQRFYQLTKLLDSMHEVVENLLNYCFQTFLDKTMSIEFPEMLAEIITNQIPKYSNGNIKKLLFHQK
# In short: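 Measurement of GAL4-UAS-driven reporter mRNA in human HepG2 liver cells 24 h post-dosing, using RT-PCR with fluorescent labelling and capillary electrophoresis; the transfected constructs report exogenous NR-GAL4 chimera activity, fitted upward against DMSO.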
# [17] = molecular target: Estrogen receptor (Homo sapiens) (UniProt P03372); assay: ATG_ERa_TRANS: Attagene TRANS-FACTORIAL HepG2 Assay for human Estrogen Receptor alpha (ERa) (AID 2282970; active means hit-call score of the fitted dose curve at least 0.9, where 1 is the maximum); conditions: HepG2 Attagene TRANS ERa GAL4 reporter, mRNA
# Sequence of Estrogen receptor (Homo sapiens) (P03372 whole entry, looked up, the tested form may be a part): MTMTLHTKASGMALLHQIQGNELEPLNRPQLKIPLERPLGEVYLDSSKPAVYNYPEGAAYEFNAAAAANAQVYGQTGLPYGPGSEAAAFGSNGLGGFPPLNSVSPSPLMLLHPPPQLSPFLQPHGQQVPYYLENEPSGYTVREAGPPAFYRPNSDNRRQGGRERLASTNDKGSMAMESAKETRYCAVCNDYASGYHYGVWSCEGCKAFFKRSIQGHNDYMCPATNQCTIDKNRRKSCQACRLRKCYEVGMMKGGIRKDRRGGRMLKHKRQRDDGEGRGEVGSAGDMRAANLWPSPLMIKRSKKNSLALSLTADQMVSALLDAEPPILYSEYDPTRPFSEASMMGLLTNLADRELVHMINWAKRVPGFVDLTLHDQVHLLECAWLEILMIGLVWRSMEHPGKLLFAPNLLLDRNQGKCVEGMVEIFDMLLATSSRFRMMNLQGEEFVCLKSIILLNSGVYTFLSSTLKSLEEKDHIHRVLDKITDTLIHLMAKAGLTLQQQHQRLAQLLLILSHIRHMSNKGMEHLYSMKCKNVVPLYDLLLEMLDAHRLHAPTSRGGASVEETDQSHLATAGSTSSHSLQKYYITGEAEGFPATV
# In short: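 Reporter mRNA induction after 24 hours, detected by fluorescent RT-PCR and capillary electrophoresis, gives the read-out. Cells are HepG2 transiently transfected with GAL4-UAS reporter transcription units responding to chimeric NR-Gal4. Activity is taken as gain of signal over DMSO baseline.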
# [18] = ATG_Hpa5_TRANS: Attagene TRANS-FACTORIAL HepG2 Assay for human GAL4-Hpa5 Hepatocyte Transcription Factor Basal Promoter (AID 2282975; active means hit-call score of the fitted dose curve at least 0.9, where 1 is the maximum;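 further: hits are increases in reporter mRNA over DMSO baseline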); conditions: HepG2 Attagene GAL4-Hpa5 transcription reporter
# In short: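 Gain-of-signal versus DMSO is fitted for reporter mRNA quantified by RT-PCR and capillary electrophoresis after 24 h exposure. This endpoint is an internal background marker in transiently transfected HepG2 cells carrying GAL4-UAS reporter units.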
smiles,measurement,setting,value
CCC(C)(c1ccc(O)cc1)c1ccc(O)cc1,outcome,[1],inactive
same,outcome,[2],inactive
same,outcome,[3],inactive
same,AC50,[4],54.8 µM (active) and 52.7 µM (active) and 16.7 µM (active)
same,outcome,[4],inactive
same,outcome,[5],inactive
same,outcome,[6],inactive
same,outcome,[7],inactive
same,outcome,[8],inactive
same,outcome,[9],inactive
same,outcome,[10],inactive
same,outcome,[11],inactive
same,outcome,[12],inactive
same,AC50,[13],53 µM (active)
same,outcome,[13],inactive
CN(C)CCO,outcome,[1],inactive
same,outcome,[2],inactive
same,outcome,[14],inactive
same,outcome,[3],inactive
same,outcome,[4],inactive
same,outcome,[5],inactive
same,outcome,[15],inactive
same,outcome,[16],inactive
same,outcome,[7],inactive
same,outcome,[8],inactive
same,outcome,[9],inactive
same,outcome,[10],inactive
same,outcome,[11],inactive
same,outcome,[12],inactive
same,outcome,[13],inactive
CN(C)c1nc(=O)n(C2CCCCC2)c(=O)n1C,outcome,[1],inactive
same,outcome,[2],inactive
same,outcome,[14],inactive
same,outcome,[17],inactive
same,outcome,[4],inactive
same,outcome,[18],inactive
same,outcome,[7],inactive
same,outcome,[9],inactive
same,outcome,[11],inactive
same,outcome,[12],inactive
same,outcome,[13],inactive
O=S(=O)(O)C(F)(F)C(F)(F)C(F)(F)C(F)(F)F,outcome,[1],inactive
same,outcome,[2],inactive
same,outcome,[14],inactive
same,outcome,[4],inactive
same,outcome,[5],inactive
same,outcome,[15],inactive
same,outcome,[16],inactive
same,outcome,[7],inactive
same,outcome,[8],inactive
same,outcome,[9],inactive
same,outcome,[10],inactive
same,outcome,[11],inactive
same,outcome,[12],inactive
same,outcome,[13],inactive
Clc1ccc(C(Cl)(Cl)Cl)cc1,outcome,[1],inactive
same,outcome,[2],inactive
same,outcome,[4],inactive
same,outcome,[15],inactive
same,outcome,[16],inactive
same,outcome,[7],inactive
same,outcome,[9],inactive
same,outcome,[10],inactive
same,outcome,[11],inactive
same,outcome,[12],inactive
same,outcome,[13],inactive
CCCCCCOC(=O)c1ccccc1C(=O)OCCCCCC,outcome,[1],inactive
same,outcome,[2],inactive
same,outcome,[3],inactive
same,outcome,[17],inactive
same,outcome,[4],inactive
same,outcome,[15],inactive
same,outcome,[16],inactive
same,outcome,[9],inactive
same,outcome,[11],inactive
same,outcome,[12],inactive
same,outcome,[13],inactive
OCC(O)CO,outcome,[1],inactive
same,outcome,[2],inactive
same,outcome,[14],inactive
same,AC50,[17],85.1 µM (active)
same,outcome,[4],inactive
same,outcome,[5],inactive
same,outcome,[16],inactive
same,outcome,[6],inactive
same,outcome,[7],inactive
same,outcome,[10],inactive
same,outcome,[11],inactive
same,outcome,[12],inactive
same,outcome,[13],inactive
CCSC(=O)N(CC)C1CCCCC1,outcome,[1],inactive
same,outcome,[2],inactive
same,AC50,[14],18.1 µM (active)
same,outcome,[17],inactive
same,outcome,[4],inactive
same,outcome,[5],inactive
same,outcome,[7],inactive
same,outcome,[11],inactive
same,outcome,[12],inactive
same,outcome,[13],inactive

# — PubChem BioAssay (EPA / NIEHS)
